# Laboratory results as given in PubChem BioAssay AID2360 (The Scripps Research Institute Molecular Screening Center, 2010).
# In all, about 1,900 compounds went through this assay and about 85 (4%) were called active. This is one part of a sample in which actives are shown more often than they occur.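 Rule for the calls: active = mean PP5 inhibition over triplicate wells above about 9.5% taken from the earlier PP1 screen (limit read from the data); inactive = the rest.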
# Target: Serine/threonine-protein phosphatase 5 (Homo sapiens) (UniProt P53041)
# Experiment: human PP5 catalytic subunit inhibitors – biochemical, fluorescence, triplicate, counter-screen for PP1 inhibitor project, confirmation (AID 2360)
# Conditions: purified PP5c, OMFP fluorescence; at 6.7 µM; active compounds read high
# Sequence of Serine/threonine-protein phosphatase 5 (Homo sapiens) (P53041 whole entry, looked up): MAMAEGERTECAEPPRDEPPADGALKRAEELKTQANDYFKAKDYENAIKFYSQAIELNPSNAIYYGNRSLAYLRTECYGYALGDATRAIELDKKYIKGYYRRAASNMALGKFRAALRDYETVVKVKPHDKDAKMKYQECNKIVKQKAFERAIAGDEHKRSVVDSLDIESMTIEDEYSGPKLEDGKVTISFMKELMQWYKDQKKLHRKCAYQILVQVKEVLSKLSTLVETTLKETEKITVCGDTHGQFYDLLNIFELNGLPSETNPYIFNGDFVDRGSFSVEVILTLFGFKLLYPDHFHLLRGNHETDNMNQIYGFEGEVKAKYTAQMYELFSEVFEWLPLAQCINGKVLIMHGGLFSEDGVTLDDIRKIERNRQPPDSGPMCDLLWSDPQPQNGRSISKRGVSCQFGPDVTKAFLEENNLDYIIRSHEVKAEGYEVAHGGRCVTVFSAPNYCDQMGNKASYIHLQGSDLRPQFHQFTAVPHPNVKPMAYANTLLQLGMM
row,SMILES,inhibition
1,O=C(O)c1ccccc1NC(=O)C1C2CCC(O2)C1C(=O)O (stereo not drawn),17.6% (active)
2,O=c1[nH]c(CN2CC=C(c3ccccc3)CC2)nc2scc(-c3cccs3)c12,-3.01% (inactive)
3,CCOP(=O)(OCC)C(O)c1ccc(OC)cc1OC (stereo not drawn),-3.76% (inactive)
